The results in this text go back to PubChem BioAssay.

SMILES strings stand for the structures. A number with no mark means an inactive call. No rule for the calls is given here.

One experiment in a line: inhibitors of hydroxyurea-induced Chk1 phosphorylation, primary screen, imaging, HeLa, phospho-Chk1 antibody, percent positive cells (AID 1186). The settings on record: hydroxyurea-induced phospho-Chk1 immunofluorescence imaging, higher = more signal.
In the case of `O=C1c2ccccc2[C@](Cc2ccccc2I)(C(=O)NCC(F)(F)F)[C@H](c2ccc(CO)cc2)N1Cc1ccccc1Cl`, the z-score is -0.151.

In the case of `C=CC[C@]1(C(=O)NCCCOC)N=C(c2ccc(OCCCO)cc2)O[C@H]1c1ccccc1CN=[N+]=[N-]`, the z-score is 0.14.

On to `COc1cc(C(O)C2C=CC3C(=O)NC(=O)C3N2Nc2ccccn2)cc(OC)c1OC` (centres undefined), for which the z-score was 0.209. For the compound `[N-]=[N+]=NCc1ccccc1C[C@]1(C(=O)N2CCCCC2)N=C(c2ccc(OCCCO)cc2)O[C@H]1c1ccccc1N=[N+]=[N-]`, the z-score is -0.273. `COC(=O)C(CC#Cc1ccc2c(c1)[C@]1(C(=O)N2)[C@H](c2ccc(OCCO)cc2)N2[C@H](c3ccccc3)[C@H](c3ccccc3)OC(=O)[C@H]2[C@@H]1C(=O)N1CCc2cc(OC)c(OC)cc2C1)C(=O)OC`: the z-score is 0.192. Regarding `C=CCOC(=O)[C@H]1[C@@H]2C(=O)O[C@@H](c3ccccc3)[C@@H](c3ccccc3)N2[C@@H](c2ccc(OCCOC(=O)[C@@H]3C[C@@H]4C(=O)N[C@@H](CCCCNC(C)=O)C(=O)N4[C@@H]3c3ccc(O)cc3)cc2)[C@]12C(=O)Nc1ccccc12`, the z-score was -0.731.

For the compound `O=C1C[C@@](C(=O)NC2CC2)(c2ccc([N+](=O)[O-])cc2)[C@@H](c2ccc(CO)cc2I)N1C1CCCCC1`, the z-score was -0.254.

Turning to `O=C(NCCO)C1=C[C@H](Oc2ccccc2I)[C@@H](O)[C@H](N(Cc2ccco2)C(=O)Cc2ccccc2)C1`, the z-score is 0.0831. `C=CCN1C(=O)[C@]2(O[C@H](CCn3cc([C@H](O)c4ccccc4)nn3)[C@@H]([Si](C)(C)c3ccc(OC)cc3)[C@@H]2C)c2cc(N3CCC3=O)ccc21`: the z-score is -0.318. As to `CC(C)NC(=O)[C@@H]1c2ccccc2C(=O)N(C2Cc3ccccc3C2)[C@H]1c1ccc(CO)cc1`, the z-score was -0.24.

Take `NC(=O)N1C(=O)C2C(C1=O)C1C=C(c3ccc(CO)cc3)C2C(c2cccs2)N1Cc1cccc(OC(F)(F)F)c1` (centres undefined): the z-score was 0.0422. With `CC(C)NC(=O)[C@@]1(C)c2ccccc2C(=O)N(Cc2cc(C(F)(F)F)cc(C(F)(F)F)c2)[C@H]1c1ccc(CO)cc1`, the z-score was -0.281. On the same count and under the same terms, with `COC(=O)[C@@]1(Cc2ccc(OC)cc2)[C@H]2c3cc(C(=O)N(C)C)n(C)c3C[C@H]2CN1C(=O)c1ccccc1` the figure was -0.0095.

Turning to `CN1C(=O)C2C=CC(C(O)C#Cc3ccccc3)N(N3CCCCC3)C2C1=O` (centres undefined), the z-score was -0.699. Regarding `COC(=O)C(CC#Cc1ccc2c(c1)[C@]1(C(=O)N2)[C@H](C(=O)Nc2nc3ccccc3s2)[C@H]2C(=O)O[C@H](c3ccccc3)[C@H](c3ccccc3)N2[C@@H]1c1ccccc1OCCO)C(=O)OC`, the z-score is 0.0018. Regarding `COCCOC(=O)N1C(=O)[C@@]2(c3cc(C#CC4(O)CCCCCC4)ccc31)[C@H](c1ccc(OCCO)cc1)N1[C@H](c3ccccc3)[C@H](c3ccccc3)OC(=O)[C@H]1[C@@H]2C(=O)N1CCN(c2ncccn2)CC1`, the z-score is -0.0615.

For the compound `C=C(C)[C@@H]1CC=C(C(O)C2C=CC3C(=O)N(c4ccccc4)C(=O)C3N2Nc2ccccc2)CC1` (some centres undefined), the z-score was -0.437. Same read-out and setting: with `COC(=O)[C@@]1(Cc2ccc(OC)cc2)[C@H]2c3cc(C(=O)N(C)C)n(Cc4ccccn4)c3C[C@H]2CN1C(=O)c1ccccc1` the figure was -0.276; with `NC(=O)NCC#Cc1ccc2c(c1)[C@]1(C(=O)N2)[C@H](c2ccccc2OCCO)N2[C@H](c3ccccc3)[C@H](c3ccccc3)OC(=O)[C@H]2[C@@H]1C(=O)Nc1nc2ccccc2s1`, 0.164. Still for that read-out and setting: the same measure for `COC(=O)[C@@]1(Cc2ccc(OC)cc2)[C@H]2c3cc(C(=O)N(C)C)n(CCc4ccccn4)c3C[C@H]2CN1C(=O)c1ccccc1`: 0.808; for `[N-]=[N+]=NCc1ccccc1[C@@H]1OC(c2ccc(OCCCO)cc2)=N[C@]1(Cc1ccccc1)C(N)=O`: -0.395. On the same count and under the same terms, with `CC#CC(=O)Oc1ccccc1C=CC(=O)OCC` the figure was 0.367; with `CCCC[C@@H]1C[C@H]1[C@@H](NC(=O)c1ccco1)c1ccc(-c2ccccc2)cc1`, 0.353; with `CC(C)CNC(=O)[C@@]1(Cc2ccccc2I)c2ccccc2C(=O)N(C2CCCCC2)[C@H]1c1ccc(CO)cc1`, 0.145.

Consider `COc1cc2c(cc1O)C(C1CC1)N(Cc1sc3ccccc3c1Cl)CC2` (centres undefined), for which the z-score was -0.147.

The next experiment is described as follows: inhibitors of hydroxyurea-induced Chk1 phosphorylation, primary screen, imaging, HeLa, phospho-Chk1 nuclear intensity (AID 1187). Also: test concentration not given here. The note with it: hydroxyurea-induced phospho-Chk1 immunofluorescence imaging, higher = more signal.
On to `NCCCCCNC(=O)[C@@H]1C[C@@H]2C(=O)N[C@@H](Cc3ccccc3)C(=O)N2[C@@H]1c1ccc(O)cc1`, for which the z-score was 0.204. For `CN(C)CCCCCCNC(=O)[C@@H]1C[C@@H]2C(=O)N[C@@H](Cc3ccccc3)C(=O)N2[C@@H]1c1ccc(O)cc1`, the z-score was 0.272.

For `C=CC[C@]1(C(=O)NCc2ccccc2)N=C(c2ccc(OCCCO)cc2)O[C@H]1c1ccccc1N=[N+]=[N-]`, the z-score was 0.148. Turning to `CC(C)N1C(=O)[C@@]2(Cc3ccccc31)c1ccccc1C(=O)N(Cc1ccccc1Cl)[C@H]2c1ccc(CO)cc1`, the z-score is -0.458.

Turning to `C=CCNC(=O)[C@@H]1[C@H]2C(=O)O[C@H](c3ccccc3)[C@H](c3ccccc3)N2[C@H](c2ccccc2OCCO)[C@@]12C(=O)N(C(=O)OCCOC)c1ccccc12`, the z-score is 0.494. Take `C=C(COC)/C(=C/C[C@H](OC(C)=O)c1ccc(CO)o1)c1cc(C(=O)OC)ccc1OC`: the z-score was -0.735. As for `O=C1NC(=O)C2C1C=CC(C(O)c1cc(C(F)(F)F)cc(C(F)(F)F)c1)N2Nc1ccccn1` (centres undefined), the z-score is 0.178.

Take `OCCCC1=CC(c2cccs2)N(Cc2cc3c(cc2Br)OCO3)CC1` (centres undefined): the z-score is 0.998. For the compound `C[C@H]1NC(=O)[C@@]23C(=O)N[C@@H](Cc4ccccc4)C2[C@H](C)[C@@]2(C)O[C@H]2C3/C=C/C/C=C\CNC(=O)[C@@H]2CCCN2C1=O` (some centres undefined), the z-score is 0.087. `COC(=O)[C@@]1(Cc2ccc(OC)cc2)[C@H]2c3cc(C(=O)N(C)C)n(Cc4ccc(S(C)(=O)=O)cc4)c3C[C@H]2CN1C(=O)c1ccccc1`: the z-score was -1.03.

For `O=C1c2ccccc2[C@](Cc2ccccc2I)(C(=O)NCC(F)(F)F)[C@H](c2ccc(CO)cc2)N1Cc1ccccc1Cl`, the z-score is -0.557. With `C=CC[C@]1(C(=O)NCCCOC)N=C(c2ccc(OCCCO)cc2)O[C@H]1c1ccccc1CN=[N+]=[N-]`, the z-score is -0.0062. `COc1cc(C(O)C2C=CC3C(=O)NC(=O)C3N2Nc2ccccn2)cc(OC)c1OC` (centres undefined): the z-score was 0.228. Take `[N-]=[N+]=NCc1ccccc1C[C@]1(C(=O)N2CCCCC2)N=C(c2ccc(OCCCO)cc2)O[C@H]1c1ccccc1N=[N+]=[N-]`: the z-score is -0.448. Same read-out and setting: the same measure for `COC(=O)C(CC#Cc1ccc2c(c1)[C@]1(C(=O)N2)[C@H](c2ccc(OCCO)cc2)N2[C@H](c3ccccc3)[C@H](c3ccccc3)OC(=O)[C@H]2[C@@H]1C(=O)N1CCc2cc(OC)c(OC)cc2C1)C(=O)OC`: 0.492; for `C=CCOC(=O)[C@H]1[C@@H]2C(=O)O[C@@H](c3ccccc3)[C@@H](c3ccccc3)N2[C@@H](c2ccc(OCCOC(=O)[C@@H]3C[C@@H]4C(=O)N[C@@H](CCCCNC(C)=O)C(=O)N4[C@@H]3c3ccc(O)cc3)cc2)[C@]12C(=O)Nc1ccccc12`: 0.21; for `O=C1C[C@@](C(=O)NC2CC2)(c2ccc([N+](=O)[O-])cc2)[C@@H](c2ccc(CO)cc2I)N1C1CCCCC1`: -0.233.

On to `O=C(NCCO)C1=C[C@H](Oc2ccccc2I)[C@@H](O)[C@H](N(Cc2ccco2)C(=O)Cc2ccccc2)C1`, for which the z-score was 0.304. Take `C=CCN1C(=O)[C@]2(O[C@H](CCn3cc([C@H](O)c4ccccc4)nn3)[C@@H]([Si](C)(C)c3ccc(OC)cc3)[C@@H]2C)c2cc(N3CCC3=O)ccc21`: the z-score was -0.171. Turning to `CC(C)NC(=O)[C@@H]1c2ccccc2C(=O)N(C2Cc3ccccc3C2)[C@H]1c1ccc(CO)cc1`, the z-score is 0.0987. On the same count and under the same terms, the same measure for `NC(=O)N1C(=O)C2C(C1=O)C1C=C(c3ccc(CO)cc3)C2C(c2cccs2)N1Cc1cccc(OC(F)(F)F)c1` (centres undefined): 0.723. Turning to `CC(C)NC(=O)[C@@]1(C)c2ccccc2C(=O)N(Cc2cc(C(F)(F)F)cc(C(F)(F)F)c2)[C@H]1c1ccc(CO)cc1`, the z-score is -0.197. The same measure, in the same setting: with `COC(=O)[C@@]1(Cc2ccc(OC)cc2)[C@H]2c3cc(C(=O)N(C)C)n(C)c3C[C@H]2CN1C(=O)c1ccccc1` the figure was 0.0799; with `CN1C(=O)C2C=CC(C(O)C#Cc3ccccc3)N(N3CCCCC3)C2C1=O` (centres undefined), -0.674.

For `COC(=O)C(CC#Cc1ccc2c(c1)[C@]1(C(=O)N2)[C@H](C(=O)Nc2nc3ccccc3s2)[C@H]2C(=O)O[C@H](c3ccccc3)[C@H](c3ccccc3)N2[C@@H]1c1ccccc1OCCO)C(=O)OC`, the z-score was 0.304. As to `COCCOC(=O)N1C(=O)[C@@]2(c3cc(C#CC4(O)CCCCCC4)ccc31)[C@H](c1ccc(OCCO)cc1)N1[C@H](c3ccccc3)[C@H](c3ccccc3)OC(=O)[C@H]1[C@@H]2C(=O)N1CCN(c2ncccn2)CC1`, the z-score was 0.22.

As to `C=C(C)[C@@H]1CC=C(C(O)C2C=CC3C(=O)N(c4ccccc4)C(=O)C3N2Nc2ccccc2)CC1` (some centres undefined), the z-score is -0.626. With `COC(=O)[C@@]1(Cc2ccc(OC)cc2)[C@H]2c3cc(C(=O)N(C)C)n(Cc4ccccn4)c3C[C@H]2CN1C(=O)c1ccccc1`, the z-score was -0.406.

`NC(=O)NCC#Cc1ccc2c(c1)[C@]1(C(=O)N2)[C@H](c2ccccc2OCCO)N2[C@H](c3ccccc3)[C@H](c3ccccc3)OC(=O)[C@H]2[C@@H]1C(=O)Nc1nc2ccccc2s1`: the z-score was 0.212.
